Where “and” joins values, the source holds several entries; their conditions need not be identical. Equal entries are not always repeated. Compounds without any hit were thinned out: in the full panel of roughly 83,000, 20% have a hit.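 The endpoint reported here, percent growth, reads 100 for growth as untreated, 0 for no net growth and -100 for all cells dead.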 Calls of active or inactive are those of the source. The calls were made as follows: active = growth percent below 10; inactive = the rest.
Experiments:
Experiment in all cases: NCI-60 one-dose screen, 48 h (100 = growth as untreated, 0 = no growth, -100 = all killed)
Settings in all cases: 10 µM unless noted
SK-MEL-2 melanoma = tested on: SK-MEL-2 melanoma
EKVX NSCLC = tested on: EKVX NSCLC
SN12C renal = tested on: SN12C renal
UO-31 renal = tested on: UO-31 renal
ACHN renal = tested on: ACHN renal
CAKI-1 renal = tested on: CAKI-1 renal
A498 renal = tested on: A498 renal
CCRF-CEM leukemia = tested on: CCRF-CEM leukemia
MOLT-4 leukemia = tested on: MOLT-4 leukemia
SR leukemia = tested on: SR leukemia
RPMI-8226 leukemia = tested on: RPMI-8226 leukemia
OVCAR-8 ovarian = tested on: OVCAR-8 ovarian
OVCAR-5 ovarian = tested on: OVCAR-5 ovarian
OVCAR-4 ovarian = tested on: OVCAR-4 ovarian
SK-OV-3 ovarian = tested on: SK-OV-3 ovarian
IGROV1 ovarian = tested on: IGROV1 ovarian
OVCAR-3 ovarian = tested on: OVCAR-3 ovarian
HS 578T breast = tested on: HS 578T breast
NCI/ADR-RES ovarian = tested on: NCI/ADR-RES ovarian
TK-10 renal = tested on: TK-10 renal

Row | SMILES | growth (SK-MEL-2 melanoma) | growth (EKVX NSCLC) | growth (SN12C renal) | growth (UO-31 renal) | growth (ACHN renal) | growth (CAKI-1 renal) | growth (A498 renal) | growth (CCRF-CEM leukemia) | growth (MOLT-4 leukemia) | growth (SR leukemia) | growth (RPMI-8226 leukemia) | growth (OVCAR-8 ovarian) | growth (OVCAR-5 ovarian) | growth (OVCAR-4 ovarian) | growth (SK-OV-3 ovarian) | growth (IGROV1 ovarian) | growth (OVCAR-3 ovarian) | growth (HS 578T breast) | growth (NCI/ADR-RES ovarian) | growth (TK-10 renal)
1 | CCOC(=O)c1c(C)oc(C)c(C(=O)OCC)c1=O | 111% (inactive) and 112% (inactive) | 128% (inactive) and 104% (inactive) | 113% (inactive) and 97.9% (inactive) | 96.6% (inactive) and 86.9% (inactive) | 102% (inactive) and 105% (inactive) | 103% (inactive) and 95.4% (inactive) | 113% (inactive) and 117% (inactive) | 96% (inactive) and 108% (inactive) | 150% (inactive) and 80.2% (inactive) | 118% (inactive) and 85% (inactive) | 85.9% (inactive) and 94.5% (inactive) | 104% (inactive) and 102% (inactive) | 114% (inactive) | 105% (inactive) and 94.6% (inactive) | 97.8% (inactive) and 95.3% (inactive) | 114% (inactive) and 94.7% (inactive) | 105% (inactive) and 127% (inactive) | 109% (inactive) | 108% (inactive) | 
2 | CC(C)Cc1ccc(C(C)C(=O)NCc2ccc(Cn3c(=O)sn(CCCCl)c3=O)cc2)cc1 (configuration not stated) | 103% (inactive) and -3.28% (active) | 89.3% (inactive) and -64.7% (active) | 98.7% (inactive) and -60.5% (active) |  | 97.3% (inactive) and -100% (active) | 87.1% (inactive) and -86.6% (active) | 87.8% (inactive) and 55.6% (inactive) | 53.4% (inactive) and 3.84% (active) | 90.4% (inactive) and 0.866% (active) | 108% (inactive) and 3.82% (active) | 99.8% (inactive) and -30.9% (active) | 94.5% (inactive) and -3.85% (active) | 105% (inactive) and -52.9% (active) | 79.8% (inactive) and -94.2% (active) | 107% (inactive) and 69.5% (inactive) | 99.3% (inactive) and -79.1% (active) | 98.2% (inactive) and -83.4% (active) | 106% (inactive) and -11% (active) | 99.4% (inactive) and -32.1% (active) | 88% (inactive) and -91.9% (active)
3 | O=C(O)CN(CCN(CC(=O)O)CC(=O)O)CCN(CC(=O)O)CC(=O)O | -31.4% (active) and 101% (inactive) and 93.2% (inactive) | -24.9% (active) and 105% (inactive) and 111% (inactive) | 1.71% (active) and 99.1% (inactive) and 101% (inactive) |  | 97.5% (inactive) and 104% (inactive) | -7.19% (active) and 87% (inactive) | 12.7% (inactive) | 5.22% (active) and 97.7% (inactive) and 102% (inactive) | -17.3% (active) and 113% (inactive) and 96% (inactive) | -21% (active) and 105% (inactive) and 101% (inactive) | 14.4% (inactive) and 102% (inactive) and 101% (inactive) | -15.6% (active) and 97.9% (inactive) and 99.4% (inactive) | 89.8% (inactive) and 109% (inactive) | 20.2% (inactive) and 105% (inactive) and 100% (inactive) | 0.709% (active) and 105% (inactive) and 108% (inactive) | 15% (inactive) | -17.3% (active) and 110% (inactive) and 108% (inactive) | 7.28% (active) and 134% (inactive) | -37.7% (active) and 110% (inactive) and 113% (inactive) | -24.1% (active) and 110% (inactive) and 94% (inactive)

Reference: PubChem BioAssay (NCI)
